Measured values: the supplement of paper PMC11417369
± gives the standard deviation of the averaged measurements. Whole data set: some 25,000 sequences, median “ln(normalized median fluorescence intensity)” near 10, cut for the highest 2% near 12. The entries come from a sample that favours the highest values as a whole.

These sequences were tested on PfAP2-G AP2 domain (GST-tagged) (assay: gcPBM binding intensity (ln(normalized median fluorescence intensity)); higher = stronger DNA binding).
Summary of the method: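 Binding intensity is the highest Masliner-normalised natural-log median intensity over replicate spots in either probe orientation. To obtain it, GST-tagged P. falciparum DNA-binding domains made in E. coli were incubated for 1 h on an Agilent 4 × 180k array of primer-extended double-stranded 36-bp intergenic genomic probes plus negative controls. Detection used Alexa488 anti-GST antibody with scanning at 488 nm.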

Row | Sequence | gcPBM binding intensity (ln)
1 | TAAAATATAAGACACACACACATATATTTATATATC [CACACA_site6248] | 9.96 ± 0.099
2 | AAAAAAGAAACAAACACACATACATACAAACAAACA [CACACA_site142] | 10.3 ± 0.28
3 | ATATATATATACATACGTACACACAAATATTAAAAT [XGTACX_site4007] | 11.6 ± 1.2
4 | AAAAAAAAAAAAAGTAGTACATAATATGTTCCTCCT [XGTACX_site8356] | 11.6 ± 1
5 | CCACATATACAAAACACACACACAACGTTTTAATAA [CACACA_site1978] | 10.1 ± 0.16
6 | TATAAATATAAATATACACACATATATTTATTTATA [CACACA_site6890] | 9.645 ± 0.078
7 | GGTGCACCCATATACACACACAAATACAATGATAAA [CACACA_site1132] | 10.6 ± 0.76
8 | TGTGTAGCTAGGGGGTTGCTAATTTTTGTTTTGACC [CACACA_negctrl_site634] | 10.9 ± 0.57
9 | ACATACATACACCCACGTACGTACCGAAACACCACC [XGTACX_site1212] | 11.7 ± 1.1
10 | TAAATATTTTTTTAGACACACATATATCTATGATAT [CACACA_site1107] | 9.705 ± 0.049
11 | ATTTTGTTATTATATATATATATATATATATATATA [XGTACX_negctrl_site590] | 9.89 ± 0.49
12 | AAATTAATAAATATTTTTATAAATTATAATATTAAT [GTGCAC_negctrl_site533] | 9.37 ± 0.16
13 | GTGTGTGTATATATTTGTACATATATTTAAACATAT [XGTACX_site1074] | 11.4 ± 0.71
14 | TTATTTATTTAGTAGTGTACTTTTTATATTTATAAT [XGTACX_site5978] | 11.6 ± 0.99
15 | TTTTTTTTTTTATGTGCACACAAAAGATGCTTATAT [CACACA_site2347] | 10.6 ± 0.53
16 | TACCTAATATGTTATACACACATTAGAAGTACATAT [CACACA_site5375] | 11.6 ± 1.1
17 | AAAAGAAAAAAAAGTACACACATGTATATTAAGCGT [CACACA_site5402] | 11.5 ± 0.83
18 | ATTCTTTTATTTAGTAGTACATTTGTATTTTATTCA [XGTACX_site5790] | 11.5 ± 0.95
19 | TATTAAAAATGTTAAGTGCAAAAATAAAAATTGTGG [GTGCAC_site9854] | 10.2 ± 0.17
20 | ACATAAGAACATATTTGTACGTATATAAATTAAATA [XGTACX_site6127] | 11.4 ± 0.79
21 | TTTTATAAATATTTTTGTACACATTTAAATATTATT [XGTACX_site4973] | 11.3 ± 0.59

Row | Sequence | gcPBM binding intensity (ln)
22 | ACCTATTTATAATAGTGTACGTACAAATTTGTTTAC [XGTACX_site8176] | 11.7 ± 0.89
23 | TTTTTTTTTTTTTTTTGTACTTATAAAAAATTTTTT [XGTACX_site1249] | 11.1 ± 0.88
24 | TATACAAAATAACTAGCACACATATGTATAAACATA [CACACA_site9236] | 10.2
25 | ATATGTATATATGTATGTACGTACAAATTGTTGTAA [XGTACX_site8832] | 11.7 ± 0.8
26 | TACAAAATAACTAGCACACATATGTATAAACATATA [CACACA_site5948] | 10.1 ± 0.17
27 | AAAAAAAAAAAAAAAAGTACACAGTAGAATTAAATG [XGTACX_site1843] | 11.7 ± 0.92
28 | AATGAATATTAAAGGAGTACACATAATAAGTAAGAA [XGTACX_site7354] | 11.7 ± 0.99
29 | TATATATTCCTCCATAGTACAATAATAAAGATAAAA [XGTACX_site5785] | 10.6 ± 0.35
30 | AATGTGTACGCACGCACACACAAAAAAATATATATA [CACACA_site2913] | 11.6 ± 1.2
31 | AATAAATAAATATATTGTACATATATATATATATAT [XGTACX_site8627] | 11 ± 0.53
32 | TAAATTTAAAATGACACACACTAAAATTATTTAAGT [CACACA_site4816] | 10.05 ± 0.021
33 | GGAAAATGAAAACAAGGTACACATAAGAACAAACAA [XGTACX_site1221] | 11.4 ± 0.87
34 | GAATTAAAATAATACGTACACACATGTATAATACAT [CACACA_site1004] | 11.7 ± 1.2
35 | TTACATGTAAAAGGTACACACATTAGATATACAAAT [CACACA_site6651] | 11.3 ± 0.84
36 | CCCCCCCACAGACACACACACATACATACCACATAT [CACACA_site2306] | 11.8 ± 0.76
37 | AAATGTGTTAATGTGCGTACACATATATATAATATT [XGTACX_site2792] | 11.7 ± 1.1
38 | TATATATATATATTGACACACATGTATTTCAATATT [CACACA_site2832] | 10.1 ± 0.21
39 | TTTTATACATAAATATGTACGTATATATAATGAATT [XGTACX_site1337] | 11.3 ± 0.73
40 | TTTATTTTTCCATATGCACACACACCGTATATATAA [CACACA_site8293] | 10.3 ± 0.16
41 | GTTGGGTAATTCGTAACACACATAAAATATATATAA [CACACA_site3986] | 10.13 ± 0.099
42 | TAATAAATAAAATAGAGTACAGGGATTTCATTAAAT [XGTACX_site8979] | 11.4 ± 0.82

Row | Sequence | gcPBM binding intensity (ln)
43 | GAATACACCACGCACACACACTTGAGAAAAAATAAA [CACACA_site7747] | 10.6 ± 0.56
44 | TTTTGTAATTTTGTATGTACACATTAAAGTAATATG [XGTACX_site2401] | 11.5 ± 0.91
45 | TAAAGGTAGATATATTGTACATACACACCTATATAA [XGTACX_site6865] | 10.9 ± 0.45
46 | AAGATAAAATGATGCACACAAAAGGGTGTAATATAT [CACACA_site1706] | 10.13 ± 0.049
47 | ATATAATAATATTATACATGCAAAATATGTTCTTCA [TGCATGCA_site115] | 9.795 ± 0.049
48 | CATAAAAATGGATACACACACATAATATATATATAT [CACACA_site3619] | 10.2 ± 0.3
49 | TACATAAATACATACACACACATATAACCAATGTAG [CACACA_site5243] | 10.3 ± 0.11
50 | AACATATACACGAACACACACACATATATATATATA [CACACA_site502] | 10.3 ± 0.26
51 | TTTCACACTATTTCATGTACACATAAAATTATATAT [XGTACX_site8692] | 11.4 ± 0.94
52 | ATTCCAAAAAAATCAAGTACTAATTTATTATATTAC [XGTACX_site3920] | 10.9 ± 0.49
53 | AAAAAAAAAAAAAAAAGTACATATATATATAATTAT [XGTACX_site7836] | 11.7 ± 0.89
54 | GTATAATTTAAAAAGTGTACATAAAGTTTTTATTAA [XGTACX_site1090] | 11.6 ± 0.81
55 | ACCTAAAATAACTACACACACATAAAAAAAAAAAAA [CACACA_site2529] | 10.1 ± 0.47
56 | AGATATATATTTTATTGTACACATTAAAGTATAAAA [XGTACX_site7194] | 11.5 ± 1.1
57 | TATATAAAAAGTAATTGTACATATATATATATATAT [XGTACX_site7953] | 10.9 ± 0.68
58 | TCCTTAAAATATGGTTGTACGTACATCCTAGGTGTT [XGTACX_site7068] | 11.7 ± 0.97
59 | AAAAACGAAAAAAATACACACCTGAAAAGATATGTA [CACACA_site4644] | 9.72 ± 0.16
60 | CACAGACACCCATACACACACATACCCATATATATA [CACACA_site5023] | 10.4 ± 0.26
61 | TTTTTTTTTTTTTTTTTTATATTTCATAATTTCATT [XGTACX_negctrl_site579] | 9.33 ± 0.71
